Experimental data: PubChem BioAssay AID1159580 (chemical genetic matrix, 2015)
Values joined by “and” are separate entries in the source; they are usually repeats but may differ in a detail not shown here. Equal values may be shown once. Out of some 5,500 compounds screened, about 2,000 (36%) were called active. Inconclusive results (about 18%) are left out. No stated cut-off is given here; in the data, active means normalized growth mostly below about 0.91 (no sharp cut-off); inconclusive means no clear call, values can overlap the other calls; inactive means mostly above about 0.92. The list shows a part of the results.

Experiment: chemical genetic growth profiling, strain panel (AID 1159580);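 further: tested at 20 µM; growth read once vehicle control cultures reached saturation at 30 °C; 1 = growth at the plate median or of vehicle wells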
Settings: S. cerevisiae deletion strains, growth OD

Measured: normalized growth

COC(=O)CCC(C)C1CCC2C3CC[C@@H]4C[C@H](O)CC[C@]4(C)C3C[C@H](O)[C@]12C (some centres not stated)
inactive: locus YAL013W, strain DEP1, stronger effect = lower value 0.983 | locus YAL026C, strain drs2, stronger effect = lower value 1 | locus YAL030W, strain snc1, stronger effect = lower value 0.987 | locus YBR009C, strain hhf1, stronger effect = lower value 0.925 | locus YBR021W, strain FUR4, stronger effect = lower value 1.01 | locus YBR171W, strain sec66, stronger effect = lower value 1.01 | locus YBR229C, strain ROT2, stronger effect = lower value 0.998 | locus YBR231C, strain swc5, stronger effect = lower value 0.978 | locus YBR279W, strain paf1, stronger effect = lower value 0.996 | locus YCL011C, strain gbp2, stronger effect = lower value 0.966 | locus YCL016C, strain dcc1, stronger effect = lower value 0.967 | locus YCL029C, strain bik1, stronger effect = lower value 1.01 | locus YCL061C, strain MRC1, stronger effect = lower value 0.992 | locus YCL069W, strain vba3, stronger effect = lower value 1.01 | locus YCR088W, strain abp1, stronger effect = lower value 1 | locus YDL005C, strain med2, stronger effect = lower value 0.983 | locus YDL035C, strain GPR1, stronger effect = lower value 0.989 | locus YDL040C, strain nat1, stronger effect = lower value 0.985 | locus YDL074C, strain BRE1, stronger effect = lower value 0.849 | locus YDL101C, strain DUN1, stronger effect = lower value 0.973 | locus YDL134C, strain PPH21, stronger effect = lower value 0.951 | locus YDL185W, strain tfp1, stronger effect = lower value 1.02 | locus YDL192W, strain arf1, stronger effect = lower value 0.922 | locus YDR001C, strain nth1, stronger effect = lower value 0.996 | locus YDR069C, strain doa4, stronger effect = lower value 1.04 | locus YDR101C, strain arx1, stronger effect = lower value 1 | locus YDR162C, strain NBP2, stronger effect = lower value 0.928 | locus YDR297W, strain sur2, stronger effect = lower value 0.986 | locus YDR318W, strain mcm21, stronger effect = lower value 0.993 | locus YDR334W, strain swr1, stronger effect = lower value 1.01 | locus YDR335W, strain msn5, stronger effect = lower value 0.975 | locus YDR388W, stronger effect = lower value 1.02 | locus YDR502C, strain sam2, stronger effect = lower value 1.02 | locus YEL003W, strain gim4, stronger effect = lower value 0.99 | locus YEL037C, strain rad23, stronger effect = lower value 1.01 | locus YEL061C, strain CIN8 (second series), stronger effect = lower value 0.999 | locus YEL061C, strain CIN8, stronger effect = lower value 0.975 | locus YER015W, strain faa2, stronger effect = lower value 1 | locus YER016W, strain bim1, stronger effect = lower value 0.962 | locus YER110C, stronger effect = lower value 1.02 | locus YER111C, strain swi4, stronger effect = lower value 0.996 | locus YER155C, strain BEM2, stronger effect = lower value 0.955 | locus YER167W, strain BCK2, stronger effect = lower value 1.01 | locus YFR010W, strain ubp6, stronger effect = lower value 1.04 | locus YGL078C, strain dbp3, stronger effect = lower value 1.02 | locus YGL086W, strain mad1, stronger effect = lower value 0.997 | locus YGL167C, strain pmr1, stronger effect = lower value 0.971 | locus YGL173C, strain kem1, stronger effect = lower value 0.992 | locus YGL227W, strain vid30, stronger effect = lower value 1 | locus YGL240W, strain doc1, stronger effect = lower value 0.928 | locus YGL248W, strain PDE1, stronger effect = lower value 0.95 | locus YGL253W, strain hxk2, stronger effect = lower value 0.985 | locus YGR135W, strain pre9, stronger effect = lower value 1.01 | locus YGR252W, strain gcn5, stronger effect = lower value 0.887 | locus YHR027C, strain rpn1, stronger effect = lower value 1 | locus YHR079C, strain IRE1 (second series), stronger effect = lower value 1 | locus YHR094C, strain hxt1, stronger effect = lower value 1.03 | locus YHR129C, strain ARP1, stronger effect = lower value 0.955 | locus YHR200W, strain rpn10, stronger effect = lower value 1.02 | locus YIL066C, strain RNR3, stronger effect = lower value 0.923 | locus YIL073C, strain SPO22, stronger effect = lower value 1.27 | locus YIL125W, strain kgd1, stronger effect = lower value 1.01 | locus YIR030C, strain dcg1, stronger effect = lower value 1.01 | locus YJL092W, strain hpr5, stronger effect = lower value 1 | locus YJL115W, strain asf1, stronger effect = lower value 1.01 | locus YJL129C, strain trk1, stronger effect = lower value 0.934 | locus YJL134W, strain LCB3, stronger effect = lower value 1.01 | locus YJL154C, strain vps35, stronger effect = lower value 1.01 | locus YJL164C, strain tpk1, stronger effect = lower value 0.957 | locus YJL168C, strain set2, stronger effect = lower value 1.01 | locus YJL187C, strain SWE1 (second series), stronger effect = lower value 0.979 | locus YJL187C, strain SWE1, stronger effect = lower value 0.995 | locus YJR043C, strain POL32, stronger effect = lower value 1.02 | locus YJR066W, strain TOR1, stronger effect = lower value 0.941 | locus YKL009W, strain mrt4, stronger effect = lower value 0.959 | locus YKL068W, stronger effect = lower value 0.993 | locus YKL085W, strain MDH1 (second series), stronger effect = lower value 0.991 | locus YKL085W, strain MDH1, stronger effect = lower value 0.991 | locus YKL160W, strain elf1, stronger effect = lower value 0.92 | locus YKL190W, strain CNB1, stronger effect = lower value 1.02 | locus YKR001C, strain vps1, stronger effect = lower value 0.931 | locus YKR026C, strain gcn3, stronger effect = lower value 1 | locus YKR091W, strain srl3, stronger effect = lower value 0.993 | locus YLL001W, strain dnm1, stronger effect = lower value 0.99 | locus YLL026W, stronger effect = lower value 0.986 | locus YLL041C, strain sdh2, stronger effect = lower value 1.01 | locus YLR039C, strain RIC1, stronger effect = lower value 0.88 | locus YLR058C, strain SHM2, stronger effect = lower value 0.972 | locus YLR102C, strain apc9, stronger effect = lower value 1.01 | locus YLR221C, strain rsa3, stronger effect = lower value 0.932 | locus YLR258W, strain gsy2, stronger effect = lower value 0.958 | locus YLR262C, strain YPT6, stronger effect = lower value 0.792 | locus YLR268W, strain sec22, stronger effect = lower value 1 | locus YLR342W, strain FKS1 (second series), stronger effect = lower value 0.933 | locus YLR357W, strain rsc2, stronger effect = lower value 0.982 | locus YLR370C, strain arc18, stronger effect = lower value 0.998 | locus YLR371W, strain rom2, stronger effect = lower value 1.01 | locus YLR384C, strain iki3, stronger effect = lower value 0.992 | locus YML016C, strain PPZ1, stronger effect = lower value 1.05 | locus YML032C, strain rad52, stronger effect = lower value 0.981 | locus YML120C, strain ndi1, stronger effect = lower value 0.988 | locus YML124C, strain tub3, stronger effect = lower value 1 | locus YMR058W, strain fet3, stronger effect = lower value 0.976 | locus YMR078C, strain ctf18, stronger effect = lower value 1.01 | locus YMR125W, strain sto1, stronger effect = lower value 0.983 | locus YMR129W, stronger effect = lower value 1 | locus YMR223W, strain ubp8, stronger effect = lower value 0.98 | locus YMR231W, strain pep5, stronger effect = lower value 0.977 | locus YMR263W, strain SAP30, stronger effect = lower value 0.998 | locus YMR307W, strain GAS1, stronger effect = lower value 0.843 | locus YNL067W, strain RPL9B, stronger effect = lower value 0.98 | locus YNL153C, strain GIM3, stronger effect = lower value 0.982 | locus YNL183C, strain NPR1, stronger effect = lower value 0.908 | locus YNL209W, strain ssb2, stronger effect = lower value 1 | locus YNL233W, strain BNI4, stronger effect = lower value 0.927 | locus YNL248C, strain rpa49, stronger effect = lower value 1.04 | locus YNL250W, strain rad50, stronger effect = lower value 1.04 | locus YNL271C, strain bni1, stronger effect = lower value 1.01 | locus YNL298W, strain CLA4, stronger effect = lower value 1.05 | locus YNL307C, strain MCK1, stronger effect = lower value 0.917 | locus YNL322C, strain KRE1 (second series), stronger effect = lower value 0.999 | locus YNL322C, strain KRE1, stronger effect = lower value 1.01 | locus YNR049C, strain mso1, stronger effect = lower value 0.99 | locus YNR052C, strain pop2, stronger effect = lower value 0.971 | locus YOL006C, strain TOP1, stronger effect = lower value 0.909 | locus YOL012C, strain htz1 0.571 | locus YOL147C, strain pex11, stronger effect = lower value 1.02 | locus YOR001W, strain rrp6, stronger effect = lower value 0.995 | locus YOR061W, strain CKA2, stronger effect = lower value 0.999 | locus YOR069W, strain VPS5, stronger effect = lower value 1.02 | locus YOR070C, strain gyp1, stronger effect = lower value 0.971 | locus YOR080W, strain dia2, stronger effect = lower value 1.01 | locus YOR083W, strain WHI5, stronger effect = lower value 0.984 | locus YOR106W, strain vam3, stronger effect = lower value 0.933 | locus YOR136W, strain idh2, stronger effect = lower value 1.01 | locus YOR144C, strain elg1, stronger effect = lower value 1.01 | locus YOR265W, strain rbl2, stronger effect = lower value 0.98 | locus YOR270C, strain vph1, stronger effect = lower value 0.99 | locus YOR290C, strain snf2, stronger effect = lower value 1.01 | locus YOR316C, strain cot1, stronger effect = lower value 1.01 | locus YPL078C, strain atp4, stronger effect = lower value 0.943 | locus YPL106C, strain sse1, stronger effect = lower value 0.989 | locus YPL240C, strain hsp82, stronger effect = lower value 0.992 | locus YPR119W, strain clb2, stronger effect = lower value 0.994 | locus YPR141C, strain kar3, stronger effect = lower value 1.01 | locus YPR163C, strain tif3, stronger effect = lower value 1.02 | locus YPR167C, strain met16, stronger effect = lower value 1.02 | strain wtn01, stronger effect = lower value 1.03
0.819 (inactive) and 0.826 (active): locus YJL095W, strain BCK1, stronger effect = lower value
0.923 (inactive) and 0.843 (active): locus YHR030C, strain SLT2, stronger effect = lower value
active: locus YAL021C, strain ccr4, stronger effect = lower value 1.11 [resistant] | locus YBL061C, strain skt5, stronger effect = lower value 0.9 | locus YBR023C, strain chs3, stronger effect = lower value 0.909 | locus YDR137W, strain rgp1, stronger effect = lower value 0.754 | locus YDR159W, strain sac3, stronger effect = lower value 0.757 | locus YDR195W, strain ref2 0.802 | locus YDR392W, strain spt3, stronger effect = lower value 0.331 | locus YER155C, strain BEM2 (second series), stronger effect = lower value 0.746 | locus YGR229C, strain SMI1, stronger effect = lower value 0.709 | locus YHR013C, strain ard1, stronger effect = lower value 1.34 [resistant] | locus YHR079C, strain IRE1, stronger effect = lower value 0.826 | locus YHR142W, strain chs7, stronger effect = lower value 0.819 | locus YJL095W, strain BCK1 (second series), stronger effect = lower value 0.867 | locus YJL166W, strain qcr8, stronger effect = lower value 0.892 | locus YLR027C, strain aat2, stronger effect = lower value 0.918 | locus YLR113W, strain HOG1, stronger effect = lower value 0.439 | locus YLR262C, strain YPT6 (second series), stronger effect = lower value 0.776 | locus YLR320W, strain mms22, stronger effect = lower value 0.812 | locus YLR330W, strain CHS5, stronger effect = lower value 0.903 | locus YLR342W, strain FKS1, stronger effect = lower value 0.699 | locus YLR418C, strain cdc73, stronger effect = lower value 0.77 | locus YMR205C, strain PFK2, stronger effect = lower value 0.846 | locus YNL071W, strain lat1, stronger effect = lower value 0.72 | locus YOR184W, strain ser1, stronger effect = lower value 0.853 | locus YOR231W, strain MKK1, stronger effect = lower value 0.814 | locus YPL051W, strain arl3, stronger effect = lower value 0.913 | locus YPL256C, strain CLN2, stronger effect = lower value 0.8
